This is a sample that favours compounds with a hit; in the whole collection about 6.7% have one here.
T cruzi growth-1: blocks T. cruzi growth in NIH3T3 culture | inhibition, % at 8.34 µM | 77,000 tested, 5.9% active | T. cruzi beta-gal in NIH3T3, GalScreen luminescence, 90 h;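 active means mean inhibition above about 93%, with at least 55% of replicates each passing it, limit read from the data, passing the limit was not always enough; inconclusive means only one of those two conditions holds; inactive means neither condition holds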
Pf Dd2 inh: inhibitors of Plasmodium falciparum Dd2 growth; 94,000 tested, 2.3% active; P. falciparum Dd2 growth, SYBR Green, 72 h; active compounds read low; activity change, % at 10 µM; in the data active means activity change below about -80%; inconclusive means no clear call, values can overlap the other calls
C diff growth: blocks growth of Clostridium difficile; Clostridium difficile clinical isolate growth, OD600, 24 h; active compounds read low; growth activity, negative = inhibition, % at 16 µg/mL (by protocol); 86,000 tested, 0.25% active;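 active means mean growth activity at or below -80% and every replicate also at or below -80%; inconclusive means mean at or below -80% but some replicate above -80%; inactive means mean growth activity above -80%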;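 further: 0% = DMSO wells and -100% = levofloxacin 16 µg/mL wells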
T cruzi growth-2: Trypanosoma cruzi proliferation inhibition; inhibition, % at 8.35 µM; shares compounds with T cruzi growth-1; T. cruzi beta-gal in NIH3T3, GalScreen luminescence, 90 h; AID 651739; 5,600 tested, 72% active;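 active means mean replicate inhibition above about 95% and at least 55% of replicates individually reaching it, limit read from the data; inconclusive means only one of the two criteria is met; inactive means neither criterion is met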
T cruzi growth-3: Trypanosoma cruzi proliferation inhibition. shares compounds with T cruzi growth-1. T. cruzi beta-gal in NIH3T3, GalScreen luminescence, 90 h. inhibition, % at 2.09 µM. 5,600 tested, 21% active. AID 651740;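 active means mean inhibition above about 95%, with at least 55% of replicates also reaching it, limit read from the data; inconclusive means meets just one of the two conditions; inactive means meets neither condition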;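 further: plate controls were neutral control median for no effect and positive control median for full effect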
3T3 cytotox: kills mouse NIH/3T3 fibroblasts. shares compounds with T cruzi growth-1. NIH/3T3 viability, CellTiter-Glo ATP luminescence, 90 h. cytotoxicity (signal decrease), % at 8.35 µM. 5,600 tested, 14% active. AID 651742;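 active means mean signal decrease across replicates above about 35% based on untreated-well scatter, with enough replicates individually passing, limit read from the data; inconclusive means no rule stated though some were filed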;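 further: 0% = median of neutral control wells and 100% = median of positive control wells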
NIH3T3 tox 2: NIH/3T3 (mouse) viability loss | shares compounds with T cruzi growth-1 | NIH/3T3 viability, CellTiter-Glo ATP luminescence, 90 h | inhibition, % at 24.9 µM | 5,600 tested, 56% active | AID 651744;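 active means mean loss of cell viability signal at or above a set limit, and enough replicates individually reaching it; inconclusive means meets only the mean limit or only the replicate share; inactive means meets neither condition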;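 further: 0% = median of neutral control wells and 100% = median of positive control wells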
Active calls of the source: *; ! = repeats disagree.

`C[C@H](O)C#Cc1ccc2c(c1)O[C@H](CN(C)C(=O)C1CCCCC1)[C@H](C)CN([C@H](C)CO)S2(=O)=O` gave T cruzi growth-1 46.0, Pf Dd2 inh -8.7 and C diff growth -0.2.
Cc1ccccc1S(=O)(=O)N1CC[C@@H]2[C@@H](CO)N(C)c3ccc(Br)cc3[C@@H]21 was read as T cruzi growth-1 inconclusive, Pf Dd2 inh -17.0, C diff growth 2.7, T cruzi growth-2 99.9*, T cruzi growth-3 34.8, 3T3 cytotox -1.9 and NIH3T3 tox 2 106.0*.
For C/C=C/c1ccc2c(c1)O[C@@H](CN(C)C(=O)c1ccccc1)[C@H](C)CN([C@H](C)CO)S2(=O)=O the results were Pf Dd2 inh -16.4 and C diff growth 5.3.
Screening C/C=C/c1ccc2c(c1)[C@H]1[C@H](CCN1S(=O)(=O)c1ccccc1)[C@H](CO)N2 returned T cruzi growth-1 81.2, Pf Dd2 inh -5.9 and C diff growth 4.9.
For C[C@@H]1CCCCO[C@H](CN(C)C(=O)CCCN(C)C)[C@@H](C)CN([C@@H](C)CO)C(=O)c2cc(NC(=O)c3ccccc3)ccc2O1 the results were T cruzi growth-1 46.4, Pf Dd2 inh 16.1 and C diff growth -5.0.
Screening C[C@@H]1CN([C@H](C)CO)C(=O)c2cccc(NS(C)(=O)=O)c2O[C@@H]1CN(C)Cc1ccc(Cl)c(Cl)c1 returned T cruzi growth-1 39.2, Pf Dd2 inh -9.2 and C diff growth 3.5.
Screening C[C@@H](O)C#Cc1ccc([C@@H]2[C@H](CO)N3CCCCN(C(=O)c4ccncc4)C[C@@H]23)cc1 returned T cruzi growth-1 1.2, Pf Dd2 inh 30.0 and C diff growth -5.9.
`N#C[C@H]1[C@@H](c2ccccc2)[C@@H](CO)N1S(=O)(=O)c1ccc(-c2ccccc2)cc1` gave T cruzi growth-1 95.9*, Pf Dd2 inh -8.8, C diff growth -0.4, T cruzi growth-2 101.6*, T cruzi growth-3 76.7, 3T3 cytotox 10.2 and NIH3T3 tox 2 22.8.
C[C@H]1CCCCO[C@@H](CN(C)S(=O)(=O)c2ccc(F)cc2)[C@@H](C)CN([C@@H](C)CO)C(=O)c2cc(NC(=O)Nc3ccc(F)cc3)ccc2O1 was read as T cruzi growth-1 95.8*, Pf Dd2 inh inconclusive, C diff growth -0.5, T cruzi growth-2 104.7*, T cruzi growth-3 99.2*, 3T3 cytotox 29.0 and NIH3T3 tox 2 43.3*.
For C[C@H]1CN([C@@H](C)CO)S(=O)(=O)c2ccc(C#CCN(C)C)cc2O[C@H]1CN(C)S(=O)(=O)c1cccc(F)c1 the results were Pf Dd2 inh -16.8 and C diff growth 1.3.
`C[C@H](CO)N1C[C@H](C)[C@@H](CN(C)C(=O)Nc2ccc(F)cc2)Oc2c(NC(=O)c3cnccn3)cccc2C1=O` gave T cruzi growth-1 -49.4, Pf Dd2 inh -11.3 and C diff growth -8.1.
C[C@H]1CN([C@@H](C)CO)S(=O)(=O)c2ccc(C#Cc3ccncc3)cc2O[C@H]1CN(C)S(=O)(=O)c1ccc(F)cc1 was read as T cruzi growth-1 118.3*, Pf Dd2 inh -89.4*, C diff growth 9.8, T cruzi growth-2 101.8*, T cruzi growth-3 67.0, 3T3 cytotox inconclusive and NIH3T3 tox 2 11.4.
For CO[C@@H]1CN(C)C(=O)c2ccc(NC(=O)Nc3cccc(F)c3)cc2OC[C@H](C)NC[C@H]1C the results were T cruzi growth-1 102.1*, Pf Dd2 inh -82.4*, T cruzi growth-2 5.9, T cruzi growth-3 10.5, 3T3 cytotox -1.3 and NIH3T3 tox 2 -15.8.
Screening COc1ccc2c3c(n(C)c2c1)[C@@H](CO)N(C(=O)Nc1ccc(F)cc1)CC31CCN(S(=O)(=O)c2cccc(C)c2)CC1 returned Pf Dd2 inh -44.4 and C diff growth 7.8.
CC(C)CC#Cc1ccc2c(c1)O[C@H](CN(C)C(=O)Nc1ccccc1)[C@H](C)CN([C@@H](C)CO)S2(=O)=O was read as T cruzi growth-1 107.1*, Pf Dd2 inh -32.8, C diff growth -1.4, T cruzi growth-2 107.8*, T cruzi growth-3 inconclusive, 3T3 cytotox 21.1 and NIH3T3 tox 2 81.0*.

Bioassay records as filed in PubChem BioAssay.
